Assay results: the supplement of paper PMC10849652
Of roughly 8,800 targets only a part is listed; those with a hit were picked by preference. About 0.5% of all pairs of compound and target were hits.

compound: Cn1cc(CNCC2CCN(c3ncc(C(=O)NO)cn3)CC2)c2ccccc21 [quisinostat]; assay: log2 fold change, soluble protein after heating vs DMSO (PISA); higher = thermal stabilisation; K562 lysate, 10 uM; active = over 0.2 and 3.5 SD of the protein, either way, in both replicates (recomputed)
Method in brief: (§1)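 Following dounce homogenisation of K562 pellets in PBS pH 7.4 with 1 mM MgCl2, crude extract at 1 mg/mL protein was incubated for 30 min with 10 μM compound. Aliquots were then heated for 3 min over 48°C-58°C and pooled, NP-40 was added to 0.5% at 4°C, and soluble protein was recovered as the supernatant at 21,000xg for 90 min. Channel-sum-equalised TMTpro 16plex LC-MS/MS quantified this protein. Each value, from duplicates, is a log-two fold change in thermal stability relative to solvent controls.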

Sequence of UniProt P49448 (P49448 whole entry, looked up): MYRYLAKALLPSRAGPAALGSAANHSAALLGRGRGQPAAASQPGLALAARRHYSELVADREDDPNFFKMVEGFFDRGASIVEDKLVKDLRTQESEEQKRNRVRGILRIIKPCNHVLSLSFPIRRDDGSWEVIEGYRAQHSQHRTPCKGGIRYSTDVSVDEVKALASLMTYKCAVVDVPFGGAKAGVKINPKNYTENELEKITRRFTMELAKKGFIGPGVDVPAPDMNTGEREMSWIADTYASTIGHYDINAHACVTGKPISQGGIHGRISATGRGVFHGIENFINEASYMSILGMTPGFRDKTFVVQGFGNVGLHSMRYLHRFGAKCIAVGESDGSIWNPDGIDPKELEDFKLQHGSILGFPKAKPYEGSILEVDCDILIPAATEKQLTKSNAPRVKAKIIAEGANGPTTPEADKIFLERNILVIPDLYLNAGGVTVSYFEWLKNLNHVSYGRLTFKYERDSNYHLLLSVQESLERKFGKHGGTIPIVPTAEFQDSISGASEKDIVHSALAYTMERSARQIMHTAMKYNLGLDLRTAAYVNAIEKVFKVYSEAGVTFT
Sequence of UniProt O00425 (O00425 whole entry, looked up): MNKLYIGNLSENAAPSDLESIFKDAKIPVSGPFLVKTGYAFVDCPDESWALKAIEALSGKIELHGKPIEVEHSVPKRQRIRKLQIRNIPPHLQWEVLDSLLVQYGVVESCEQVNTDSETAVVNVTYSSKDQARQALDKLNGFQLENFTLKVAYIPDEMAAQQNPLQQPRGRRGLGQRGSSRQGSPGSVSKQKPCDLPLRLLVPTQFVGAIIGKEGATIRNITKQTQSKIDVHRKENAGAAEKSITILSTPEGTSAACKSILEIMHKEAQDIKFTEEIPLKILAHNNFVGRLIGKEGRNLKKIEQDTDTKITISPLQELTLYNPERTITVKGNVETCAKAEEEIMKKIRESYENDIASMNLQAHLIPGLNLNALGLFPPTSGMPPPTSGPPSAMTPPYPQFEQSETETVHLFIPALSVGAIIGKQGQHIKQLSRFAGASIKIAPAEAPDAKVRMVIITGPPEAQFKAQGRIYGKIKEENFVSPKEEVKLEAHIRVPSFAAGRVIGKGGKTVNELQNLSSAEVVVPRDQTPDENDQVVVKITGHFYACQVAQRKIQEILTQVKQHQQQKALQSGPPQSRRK
Sequence of UniProt Q99729 (Q99729 whole entry, looked up): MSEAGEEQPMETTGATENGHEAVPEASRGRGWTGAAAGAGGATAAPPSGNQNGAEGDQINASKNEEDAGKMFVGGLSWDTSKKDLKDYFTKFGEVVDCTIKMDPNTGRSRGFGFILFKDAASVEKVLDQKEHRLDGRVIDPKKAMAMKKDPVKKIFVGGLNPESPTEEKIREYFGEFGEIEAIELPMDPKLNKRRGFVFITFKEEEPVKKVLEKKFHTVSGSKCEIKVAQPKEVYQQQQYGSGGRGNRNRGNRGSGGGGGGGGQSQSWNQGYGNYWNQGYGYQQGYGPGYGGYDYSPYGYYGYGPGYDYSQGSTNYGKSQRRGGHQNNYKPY
Sequence of UniProt Q8NC54 (Q8NC54 whole entry, looked up): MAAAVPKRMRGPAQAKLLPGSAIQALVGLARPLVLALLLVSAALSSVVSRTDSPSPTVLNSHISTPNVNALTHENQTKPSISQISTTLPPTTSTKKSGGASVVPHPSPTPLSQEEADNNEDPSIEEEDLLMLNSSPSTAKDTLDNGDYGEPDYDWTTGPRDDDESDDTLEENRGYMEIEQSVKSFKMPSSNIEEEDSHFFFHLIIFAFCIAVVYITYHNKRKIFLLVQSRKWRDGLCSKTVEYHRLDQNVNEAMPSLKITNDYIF
Sequence of UniProt Q15046 (Q15046 whole entry, looked up): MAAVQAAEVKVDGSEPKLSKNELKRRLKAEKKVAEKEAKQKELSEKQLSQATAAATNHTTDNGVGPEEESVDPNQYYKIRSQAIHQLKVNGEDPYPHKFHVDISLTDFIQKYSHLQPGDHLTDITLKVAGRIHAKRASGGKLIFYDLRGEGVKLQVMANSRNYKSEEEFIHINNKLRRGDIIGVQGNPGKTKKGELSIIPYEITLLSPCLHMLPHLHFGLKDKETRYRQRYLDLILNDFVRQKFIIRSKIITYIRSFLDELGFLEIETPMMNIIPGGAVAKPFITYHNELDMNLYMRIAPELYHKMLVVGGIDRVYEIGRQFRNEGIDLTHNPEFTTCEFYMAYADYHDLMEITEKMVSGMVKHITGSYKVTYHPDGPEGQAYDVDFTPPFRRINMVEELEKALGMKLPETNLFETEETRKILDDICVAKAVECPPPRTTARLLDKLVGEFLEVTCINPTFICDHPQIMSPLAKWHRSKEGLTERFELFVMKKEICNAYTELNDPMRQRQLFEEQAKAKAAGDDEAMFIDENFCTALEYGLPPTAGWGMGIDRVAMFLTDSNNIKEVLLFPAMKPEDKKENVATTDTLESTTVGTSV
Sequence of UniProt Q8IY47 (Q8IY47 whole entry, looked up): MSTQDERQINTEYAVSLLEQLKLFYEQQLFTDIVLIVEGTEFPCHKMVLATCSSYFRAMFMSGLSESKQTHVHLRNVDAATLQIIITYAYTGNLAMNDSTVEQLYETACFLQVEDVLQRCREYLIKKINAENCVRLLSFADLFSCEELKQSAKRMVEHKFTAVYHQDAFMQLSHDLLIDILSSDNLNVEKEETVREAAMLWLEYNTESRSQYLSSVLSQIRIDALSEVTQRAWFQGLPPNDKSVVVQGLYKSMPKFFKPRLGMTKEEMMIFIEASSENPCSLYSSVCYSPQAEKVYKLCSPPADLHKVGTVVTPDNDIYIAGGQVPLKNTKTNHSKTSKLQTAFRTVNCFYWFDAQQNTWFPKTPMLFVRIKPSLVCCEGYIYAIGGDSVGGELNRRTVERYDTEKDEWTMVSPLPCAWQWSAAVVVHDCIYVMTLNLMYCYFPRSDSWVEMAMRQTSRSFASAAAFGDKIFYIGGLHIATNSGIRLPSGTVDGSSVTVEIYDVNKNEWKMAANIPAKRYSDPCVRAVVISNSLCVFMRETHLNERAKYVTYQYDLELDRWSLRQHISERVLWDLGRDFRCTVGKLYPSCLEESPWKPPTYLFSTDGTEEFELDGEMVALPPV
Sequence of UniProt O75367 (O75367 whole entry, looked up): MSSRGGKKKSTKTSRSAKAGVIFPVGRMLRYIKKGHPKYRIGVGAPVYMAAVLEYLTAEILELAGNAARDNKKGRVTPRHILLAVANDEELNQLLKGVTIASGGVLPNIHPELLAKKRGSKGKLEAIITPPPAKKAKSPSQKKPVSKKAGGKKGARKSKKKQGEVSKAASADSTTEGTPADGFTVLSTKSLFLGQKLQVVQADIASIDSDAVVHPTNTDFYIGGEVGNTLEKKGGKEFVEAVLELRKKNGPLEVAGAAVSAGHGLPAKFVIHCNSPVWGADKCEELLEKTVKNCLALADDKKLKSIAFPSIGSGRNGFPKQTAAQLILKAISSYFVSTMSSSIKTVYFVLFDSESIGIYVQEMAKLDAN
Sequence of UniProt Q9H6D7 (Q9H6D7 whole entry, looked up): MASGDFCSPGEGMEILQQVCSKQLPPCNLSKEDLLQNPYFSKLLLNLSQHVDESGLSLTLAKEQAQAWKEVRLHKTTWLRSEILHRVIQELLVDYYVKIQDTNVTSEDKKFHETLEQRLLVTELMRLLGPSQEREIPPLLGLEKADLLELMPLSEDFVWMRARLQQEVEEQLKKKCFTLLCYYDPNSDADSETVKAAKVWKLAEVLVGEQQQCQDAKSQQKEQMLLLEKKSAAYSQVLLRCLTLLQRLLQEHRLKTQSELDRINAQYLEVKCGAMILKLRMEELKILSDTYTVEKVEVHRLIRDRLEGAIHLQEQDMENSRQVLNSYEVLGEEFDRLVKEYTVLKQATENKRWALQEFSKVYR
Sequence of UniProt Q01581 (Q01581 whole entry, looked up): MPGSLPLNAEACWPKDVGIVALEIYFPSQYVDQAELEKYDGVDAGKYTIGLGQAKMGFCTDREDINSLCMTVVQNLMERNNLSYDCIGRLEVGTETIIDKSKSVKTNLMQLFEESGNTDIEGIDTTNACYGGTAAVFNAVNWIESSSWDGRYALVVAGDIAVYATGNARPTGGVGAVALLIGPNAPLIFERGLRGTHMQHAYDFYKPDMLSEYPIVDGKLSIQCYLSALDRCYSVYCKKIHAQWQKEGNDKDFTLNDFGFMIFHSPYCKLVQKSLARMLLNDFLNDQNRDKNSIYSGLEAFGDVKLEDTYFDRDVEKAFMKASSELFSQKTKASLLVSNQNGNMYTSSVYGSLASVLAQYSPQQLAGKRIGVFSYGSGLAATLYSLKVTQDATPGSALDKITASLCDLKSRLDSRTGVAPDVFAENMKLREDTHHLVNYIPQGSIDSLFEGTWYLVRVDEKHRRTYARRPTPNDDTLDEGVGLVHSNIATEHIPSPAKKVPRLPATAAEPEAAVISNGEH
Sequence of UniProt P32780 (P32780 whole entry, looked up): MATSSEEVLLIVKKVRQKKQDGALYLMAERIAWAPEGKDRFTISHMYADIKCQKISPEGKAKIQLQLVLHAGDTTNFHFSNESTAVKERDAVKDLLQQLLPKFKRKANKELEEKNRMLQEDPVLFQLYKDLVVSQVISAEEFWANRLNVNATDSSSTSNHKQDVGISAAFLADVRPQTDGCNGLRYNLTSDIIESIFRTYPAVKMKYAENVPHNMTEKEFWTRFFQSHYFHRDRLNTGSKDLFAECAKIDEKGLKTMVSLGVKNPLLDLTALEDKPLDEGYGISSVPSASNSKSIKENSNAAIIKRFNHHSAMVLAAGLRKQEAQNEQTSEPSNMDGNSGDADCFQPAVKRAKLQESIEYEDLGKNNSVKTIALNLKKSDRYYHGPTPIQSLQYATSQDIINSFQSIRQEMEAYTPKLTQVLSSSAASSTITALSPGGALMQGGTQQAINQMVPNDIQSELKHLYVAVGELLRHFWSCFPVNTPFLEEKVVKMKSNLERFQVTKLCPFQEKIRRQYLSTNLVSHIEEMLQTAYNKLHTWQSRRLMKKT
Sequence of UniProt Q96AB3 (Q96AB3 whole entry, looked up): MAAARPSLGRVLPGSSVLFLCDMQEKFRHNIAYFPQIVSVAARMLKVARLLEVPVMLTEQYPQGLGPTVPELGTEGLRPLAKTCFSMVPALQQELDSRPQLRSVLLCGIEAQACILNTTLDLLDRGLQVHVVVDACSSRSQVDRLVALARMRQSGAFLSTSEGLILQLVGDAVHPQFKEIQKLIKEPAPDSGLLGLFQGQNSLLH

Row | Target | log2 fold change
1 | IRAK4 (UniProt Q9NWZ3) | -0.066 (inactive)
2 | GLUD2 (UniProt P49448) | 0.039 (inactive)
3 | HAUS4 (UniProt Q9H6D7) | -0.065 (inactive)
4 | HNRNPD isoform 2 (UniProt Q14103) | 0.139 (inactive)
5 | HECTD3 (UniProt Q5T447) | 0.026 (inactive)
6 | GTF2H1 (UniProt P32780) | -0.064 (inactive)
7 | KARS1 (UniProt Q15046) | 0.034 (inactive)
8 | HMGCS1 (UniProt Q01581) | -0.007 (inactive)
9 | HNRNPAB isoform 3 (UniProt Q99729) | 0.026 (inactive)
10 | ISOC2 (UniProt Q96AB3) | -0.053 (inactive)
11 | IGF2BP3 (UniProt O00425) | -0.045 (inactive)
12 | KBTBD2 (UniProt Q8IY47) | -0.178 (inactive)
13 | H2AFY (UniProt O75367) | -0.099 (inactive)
14 | KCT2 (UniProt Q8NC54) | 0.031 (inactive)

compound: Cn1cncc1[C@@](N)(c1ccc(Cl)cc1)c1ccc2c(c1)c(-c1cccc(Cl)c1)cc(=O)n2C [tipifarnib]; assay: as above
Method in brief: as §1

Row | Target | log2 fold change
15 | GTPBP2 (UniProt Q9BX10) | -0.079 (inactive)
16 | GMDS (UniProt O60547) | 0.029 (inactive)
17 | HSPA8 (UniProt E9PK54) | -0.01 (inactive)
18 | ILK (UniProt Q13418) | -0.001 (inactive)
19 | HNRNPUL2 (UniProt Q1KMD3) | 0.008 (inactive)
20 | KDM1A (UniProt O60341) | -0.052 (inactive)
21 | INF2 (UniProt Q27J81) | -0.079 (inactive)
22 | ITPKA (UniProt P23677) | -0.001 (inactive)
23 | INTS3 (UniProt Q68E01) | 0.09 (inactive)
24 | KBTBD4 isoform 2 (UniProt Q9NVX7) | 0.154 (inactive)
25 | HNRNPL (UniProt P14866) | 0.012 (inactive)
26 | HK1 isoform 2 (UniProt P19367) | 0.007 (inactive)
27 | HAUS8 (UniProt Q9BT25) | 0.004 (inactive)
28 | IMMT (UniProt Q16891) | -0.005 (inactive)
29 | HIST2H2AA3 (UniProt Q6FI13) | 0.058 (inactive)
30 | HAUS6 (UniProt Q7Z4H7) | 0.053 (inactive)
31 | ISY1 isoform 1 (UniProt Q9ULR0) | -0.018 (inactive)
32 | HLCS (UniProt P50747) | -0.006 (inactive)

Row | Target | log2 fold change
33 | HSD17B12 (UniProt Q53GQ0) | -0.118 (inactive)
34 | HAUS7 isoform 2 (UniProt Q99871) | -0.011 (inactive)
35 | GTF2A1 (UniProt P52655) | 0.021 (inactive)
36 | IL18R1 (UniProt Q13478) | 0.118 (inactive)
37 | IRAK4 (UniProt Q9NWZ3) | -0.044 (inactive)
38 | GLUD2 (UniProt P49448) | 0.047 (inactive)
39 | HAUS4 (UniProt Q9H6D7) | -0.021 (inactive)
40 | HNRNPD isoform 2 (UniProt Q14103) | 0.029 (inactive)
41 | HECTD3 (UniProt Q5T447) | 0.059 (inactive)
42 | GTF2H1 (UniProt P32780) | 0.084 (inactive)
43 | KARS1 (UniProt Q15046) | 0.02 (inactive)
44 | HMGCS1 (UniProt Q01581) | 0.001 (inactive)
45 | HNRNPAB isoform 3 (UniProt Q99729) | 0.006 (inactive)
46 | ISOC2 (UniProt Q96AB3) | -0.017 (inactive)
47 | IGF2BP3 (UniProt O00425) | 0.008 (inactive)
48 | KBTBD2 (UniProt Q8IY47) | -0.018 (inactive)
49 | H2AFY (UniProt O75367) | 0.005 (inactive)
50 | KCT2 (UniProt Q8NC54) | 0.001 (inactive)
